# High-throughput results deposited in PubChem by National Center for Advancing Translational Sciences (NCATS).
# A selection: hits, their analogues and other compounds. The true share with any hit is near 5.8%.
# TSHR ag: agonists of human thyroid stimulating hormone receptor; Potency, µM (doses to about 57.1 µM), for inactives: top-dose activation, usual class: activators; 73,000 compounds, 0.48% hits; P16473; HEK293-CNG-TSHR cells (CNG channel as cAMP sensor), membrane potential dye, cAMP; AID 926; active = well fitted activation curve with a large enough effect in the main read-out, with a control signal flat, not every such curve was filed as active; inconclusive = small, poorly fitted or top-dose-only effect, or a change in a side signal; inactive = no such curve, though single readings can be large or run the other way; % of control where 0% means no effect;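 note: the control signal comes from parental cells without the receptor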
#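 cAMP rise detected as CNG-channel membrane depolarization by fluorescent dye (emission 590 nm), 30 min after compound, following 60 min dye loading containing 100 uM RO 20-1724 at room temperature. Cells: TSHR/CNG HEK 293, with parental CNG HEK 293 as control.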
# Luciferase inh: blocks Photinus pyralis firefly luciferase activity; AID 411; purified firefly luciferase, luminescence, 8 min; Potency, µM (titrated, usually from 57.1 µM), inactives show at the highest dose activity change, negative = inhibition, most hits filed as inhibitors; 72,000 compounds, 2.2% hits; P08659; note: % is set by controls: 0 for no effect and ±100 for the full control effect; nearly all actives have a fitted effect of over 40% in size
#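 Titration-based qHTS; buffer 50 mM imidazole pH 7.2, 50 mM KCl, 7 mM MgCl2, 10 uM ATP, 0.01% Tween 20, 0.05% BSA; luciferase/luciferin detector mix added after compound; 8 min, ambient; luminescence.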
# Bst PK mod: modulators of Bacillus stearothermophilus pyruvate kinase; purified pyruvate kinase, luminescence ATP production; ribose 5-phosphate activator present at AC10; Potency, µM; 51,000 compounds, 1.2% hits; in the data active = potency below about 11 µM; inconclusive = mostly about 12 µM to 25 µM;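 the screen sought inhibitors and activators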;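 note: scaled between full activation by ribose 5 phosphate and full inhibition by luteolin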
# HEK293 cAMP ctrl: counter-screen for TSHR agonists: cAMP increase in parental HEK293 | parental HEK293 CNG cAMP sensor, membrane potential fluorescence | Potency, µM (series often up to 57.1 µM), for inactives: at the top dose activation, most hits filed as activators | 73,000 compounds, 2.5% hits; note: % of control where 0% means no effect; nearly all actives have a fitted effect of over 55% in size
#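 Parental HEK 293 cells stably expressing a modified CNG channel (no TSHR) report cAMP rise as membrane depolarization. Membrane potential dye with 100 uM RO 20-1724 was loaded for 60 min at room temperature, then compound added for 30 min; fluorescence read at 590 nm.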
# GBA activity: alters purified human glucocerebrosidase activity; P04062; purified enzyme, resorufin glucoside fluorescence (screen aimed at inhibitors), 20 min; Potency, µM; 48,000 compounds, 1.1% hits; in the data active = potency below about 15 µM; inconclusive = mostly about 16 µM to 33 µM;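 note: the screen sought inhibitors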
# Target sequence (P04062 whole entry, looked up): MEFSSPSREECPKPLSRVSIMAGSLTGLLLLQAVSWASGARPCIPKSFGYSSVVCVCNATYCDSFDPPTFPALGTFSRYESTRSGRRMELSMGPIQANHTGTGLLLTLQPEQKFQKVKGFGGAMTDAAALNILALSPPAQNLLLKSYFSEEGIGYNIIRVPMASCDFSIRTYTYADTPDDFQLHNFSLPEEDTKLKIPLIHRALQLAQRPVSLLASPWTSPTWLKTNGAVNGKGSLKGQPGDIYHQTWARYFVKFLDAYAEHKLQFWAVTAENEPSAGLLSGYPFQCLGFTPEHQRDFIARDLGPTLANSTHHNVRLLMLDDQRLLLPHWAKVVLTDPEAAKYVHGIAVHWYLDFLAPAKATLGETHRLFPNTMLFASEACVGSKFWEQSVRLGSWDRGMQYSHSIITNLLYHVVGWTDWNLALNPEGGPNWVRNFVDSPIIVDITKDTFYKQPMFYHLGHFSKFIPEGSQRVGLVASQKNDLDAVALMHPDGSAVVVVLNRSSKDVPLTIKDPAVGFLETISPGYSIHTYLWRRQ
#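 Wild-type enzyme at 0.2 nM final in 50mM citric acid/KH2PO4, 10mM sodium taurocholate, 0.01% tween-20, pH 5.9, with resorufin beta-D-glucopyranoside at 30 uM final. Compounds titrated, 20 min at RT, red fluorescence read; AC50 from titration.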
# Numbers without * were called inactive; i = inactive; ? = inconclusive; · = not tested or not shown; ! = not confirmed by another sample; [ ] = dose if it differs, or a comment. Unless noted, calls come from the whole dose curve; as a rule, active = well fitted curve in the direction sought with a large enough effect; inconclusive = small, poorly fitted or top-dose-only effect, or another doubt; inactive = no such curve, though single readings can be large; an effect the other way counts as inactive or inconclusive. Potency is the fitted concentration of half-maximal effect.
SMILES,TSHR ag,Luciferase inh,Bst PK mod,HEK293 cAMP ctrl,GBA activity
O=C(NCCSc1ccccc1)c1ccccc1,4%,?,·,8%,>77
CCOc1ccc(-c2cc(CCCC(=O)NCc3cccnc3)no2)cc1,?,13µM*,·,?,·
CCC(C)(C)n1nnnc1C(c1ccc(C)cc1)N1CCCC1 (stereo not given),?,5%,>57,25µM*,>77
O=C(CSc1nnnn1Cc1ccccc1)c1ccccc1,?,-1%,>57,32µM*,>77
CCCCN1CCCCC1C(=O)Nc1c(C)cc(C)cc1C (stereo not given),?,-28%,>57,20µM*,>77
CCCCC(=O)Nc1cccc(-c2nnc(-c3ccccc3)o2)c1,·,-2%,·,18%,>77
CCOC(=O)c1ccc(OCC(=O)c2ccc(O)cc2O)cc1,3%,-24%,>57,7%,?
COc1nc(C)ccc1-c1noc(-c2ccccn2)n1,-1%,?,i,4%,>77
c1ccc(N2CCN(c3ncnc4c3oc3ccccc34)CC2)cc1,?,4%,·,20µM*,·
O=C(Nc1ccc2nc3n(c(=O)c2c1)CCCCC3)c1ccccn1,-6%,13µM*,·,-2%,·
COc1ccc(C(=O)N2CCC3(CC2)CN(c2ccncc2)C3)cc1,3%,1%[11.4 µM],·,12%,·
CN(c1ccc(C(=O)Nc2nccs2)cc1)S(=O)(=O)c1ccccc1,?,1%,>57,32µM*,·
CCOCCCN(C(=O)Cn1nnc2ccccc21)C(C(=O)NCc1ccco1)c1ccncc1 (stereo not given),0%,-1%,>57,-7%,>77
CN(Cc1nc(-c2ccncc2)no1)S(=O)(=O)c1ccccc1,9%,0%,>57,3%,>77
CCCCn1c(SCC(N)=O)nnc1-c1ccco1,8%,-2%,>57,20%,>77
COc1ccc(OC)c(CCNC(=O)CS(=O)(=O)Cc2nc(-c3ccc(C)cc3)oc2C)c1,?,-1%,>57,?,·
COc1ccc2nc(Nc3nc(C)c(C(C)=O)s3)sc2c1,6%,16µM*,·,-7%,>77
NC[C@](O)(CS(=O)(=O)O)c1ccc(Cl)cc1,0.13µM*!,0%,·,-2%,·
CN(C)c1oc(-c2ccc(OCc3ccccc3)cc2)nc1C#N,4%,2%,2.8*,11%,i
CC(=O)N1CC=CC1(CC(C)C)C(=O)NCc1ccccn1 (stereo not given),2%,·,·,13%,·
CCCCCCCCN[C@@H](C)[C@H](O)c1ccc(SC(C)C)cc1,?,-1%[25.5 µM],·,?,·
COC(=O)C1=C(C)OC(N)=C(C#N)C1c1ccccc1 (stereo not given),3%,3%,>57,23%,>77
O=c1cnc2cncnc2n1Cc1ccccc1Cl,32µM*,0%[11.4 µM],·,9%[0.457 µM],·
CC1(C)CC(=O)C2=C(C1)OC(N)=C(C#N)C2C#Cc1ccccc1 (stereo not given),18%,1%,>57,4%,i
Cc1sc(NC(=O)c2cccs2)c(C(N)=O)c1C,-24%,13µM*,·,1%,·
SMILES,TSHR ag,Luciferase inh,Bst PK mod,HEK293 cAMP ctrl,GBA activity
Fc1ccc(OCc2nc(-c3ccc(Br)o3)no2)c(F)c1,?,-6%,·,2.5µM*,·
CNc1oc(-c2ccccc2Cl)nc1C#N,·,-5%[25.5 µM],>26,·,·
CCOc1ncccc1C(=O)OCC(=O)c1cc(C)n(Cc2ccco2)c1C,?,13µM*,?,?,>77
CC1=CC(=C2C(=O)c3ccccc3C2=O)C=C(C)N1Cc1ccco1,1%,13µM*,?,9%,>77
CCCCNC(=O)c1sc2nc(C)cc(COC)c2c1-n1cccc1,?,-1%,>57,16µM*,>77
COC(=O)c1ccc(NC(=O)c2ccccc2NS(C)(=O)=O)cc1,-4%,16µM*,·,-1%,>77
CC(=O)NCCNc1ncnc2ccc(-c3ccccc3C#N)cc12,5%,1%[2.29 µM],·,-5%,·
COc1ccccc1N1CCN(CCCNc2cc(=O)n(C)c(=O)n2C)CC1,?,2%,·,13µM*!,·
